Experimental data taken from PubChem BioAssay AID449762 (Southern Research Specialized Biocontainment Screening …, 2010).
Screen size: about 330,000 compounds; about 1,900 (0.58%) were called active. Not shown: some 4% with an inconclusive outcome. Not all results are given here. Measured potencies and affinities stand elsewhere. Values without a mark were called inactive. Cut-off read from the data, not from the text of the source: inconclusive = inhibition above about 70% without an active follow-up result; inactive = below that.

Test: M. tuberculosis growth inhibition, HTS (AID 449762);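 note: bacterial growth assessed after seven days of incubation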
Conditions: M. tuberculosis H37Rv growth inhibition, 7H9 media; at 25 µM; hits give high values
`Cc1cc(OCC(O)CNC(C)(C)C)ccc1Cl` (stereo unspecified) gave an inhibition of -5.73%.
In the case of `COc1ccc(CCNCC(O)COc2ccc(Cl)cc2)cc1OC` (stereo unspecified), the inhibition is reported as -0.15%.
`Cc1cc(C)c(OCC(=O)OCC(=O)NC2CCCCCCC2)c(C)c1` showed an inhibition of -6.93%.
With `CCN(CC)S(=O)(=O)c1ccc(C(=O)NNC2=NS(=O)(=O)c3ccccc32)cc1` the inhibition was -5.34%.
`O=c1[nH]c(CN2CCN(c3ccccc3Cl)CC2)nc2ccsc12` gave an inhibition of 6.57%.
Work on `COc1ccccc1N1CCN(Cc2nc3ccsc3c(=O)[nH]2)CC1` yielded an inhibition of -2.58%.
For `COC(=O)C1=C(c2c(C)noc2C)C[C@@H]2CC[C@H]1N2C(=O)N1CCC(C)CC1`, the inhibition was -12.5%.
With `COc1ccc(-c2nnc(SCc3ccc(C(=O)O)cc3)n2C)cc1OC` the inhibition was 2.72%.
In the case of `COc1ccc(C(=O)C2CCN(C(=S)NCC3CCCO3)CC2)cc1` (stereo unspecified), the inhibition is reported as 0.55%.
`CC(C)=CCC[C@](C)(O)C1CC[C@]2(C)C1[C@H](O)CC1[C@@]3(C)CC[C@H](O[C@@H]4O[C@H](CO)[C@@H](O)[C@H](O)[C@H]4O[C@@H]4O[C@H](CO)[C@@H](O)[C@H](O)[C@H]4O)C(C)(C)C3CC[C@]12C` (stereo partly specified) gave an inhibition of -2.47%.
Compound `CC(C)=CCC[C@](C)(O[C@@H]1O[C@H](CO[C@@H]2OC[C@@H](O)[C@H](O)[C@H]2O)[C@@H](O)[C@H](O)[C@H]1O)C1CC[C@]2(C)C1[C@H](O)CC1[C@@]3(C)CC[C@H](O[C@@H]4O[C@H](CO)[C@@H](O)[C@H](O)[C@H]4O)C(C)(C)C3CC[C@]12C` (stereo partly specified) has an inhibition of 1.5%.
In the case of `N#Cc1cc(Nc2c(N)nc[nH]c2=O)c([N+](=O)[O-])cc1C#N`, the inhibition is reported as -9.11%.
In the case of `CCc1ccccc1OCCCOc1ccc(OC)cc1`, the inhibition is reported as 3.7%.
With `Cc1[nH]c2ccccc2c1C(=O)COC(=O)c1ccccc1O` the inhibition was -1.43%.
In the case of `O=C(COC(=O)c1ccc([N+](=O)[O-])s1)NCc1ccccc1`, the inhibition is reported as 40.3%.
Work on `CC(C)[C@H](NC(N)=O)C(=O)NNC(=O)COc1cccc(C(F)(F)F)c1` yielded an inhibition of -1.74%.
For `CCOC(=O)C(=O)Nc1ccc(OCc2ccccc2)cc1`, the inhibition was 62.7%.
Work on `CC(C)NC(=O)COc1ccc(OCc2ccccc2)cc1` yielded an inhibition of -4.33%.
`CCOc1ccc(NC(C)=O)cc1` gave an inhibition of 3.93%.
In the case of `CC(C)Oc1ccc(NC(N)=O)cc1`, the inhibition is reported as -11.6%.
`Cc1ccc(S(=O)(=O)n2nc(-n3c(C)ccc3C)c3c(F)cccc32)c2ccccc12` showed an inhibition of 11.8%.
In the case of `O=C(N/N=C/C=C/c1ccccc1[N+](=O)[O-])c1cccs1`, the inhibition is reported as -11.8%.
For `O=C(N/N=C/C=C/c1ccc([N+](=O)[O-])cc1)c1cccs1`, the inhibition was 3.01%.
With `Cc1noc(NS(=O)(=O)c2ccc(NC(=O)C(C)(C)C)cc2)c1C` the inhibition was 3.27%.
In the case of `C=CCNC(=O)Cc1ccc(S(=O)(=O)N2CCOCC2)s1`, the inhibition is reported as -1.17%.
With `COc1cc(C(C)=O)ccc1OCC(O)Cn1nc(C)c(Br)c1C` (stereo unspecified) the inhibition was 3.09%.
For `NS(=O)(=O)c1ccc(CNC(=O)c2ccc3ccccc3n2)cc1`, the inhibition was 7.68%.
`O=C(Cc1cn2ccsc2n1)Nc1nc2c(s1)CN(Cc1ccccc1)CC2` showed an inhibition of -6%.
`O=C(Cc1cn2ccsc2n1)Nc1nc2c(s1)CCCC2` gave an inhibition of -0.56%.
With `COc1ccc(S(=O)(=O)Nc2c3ccccc3nc(=O)n2-c2ccccc2)cc1` the inhibition was 5.16%.
With `O=C1CCC(C(=O)N(Cc2cccs2)C2(C(=O)NC3CCCCC3)CCCCC2)N1` (stereo unspecified) the inhibition was 1.48%.
In the case of `O=C1C=C(c2ccc(Oc3ccccc3)cc2)C[C@@H](c2ccc(F)cc2)C1`, the inhibition is reported as 24.8%.
With `CCOc1ccc(OCCCC(=O)Nc2cc(Cl)ccc2-n2cncn2)cc1` the inhibition was 9.23%.
Compound `N#CC(C#N)=C1CCc2ccccc2N1` has an inhibition of -3.11%.
In the case of `CCCCOC(=O)/C(=C\c1ccc([N+](=O)[O-])o1)NC(=O)c1ccccc1`, the inhibition is reported as -4.98%.
For `O=C(NCCO)/C(=C\c1ccc([N+](=O)[O-])o1)NC(=O)c1ccccc1`, the inhibition was 59%.
In the case of `COc1ccc(C2C(C(=O)Nc3ccccn3)=C(C)Nc3ncnn32)c(OC)c1` (stereo unspecified), the inhibition is reported as -4.42%.
For `COc1ccc(OC)c(-c2csc(NC(=O)CSc3ccccc3)n2)c1`, the inhibition was -4.32%.
Work on `COc1ccc(CC(=O)Nc2ccc(S(=O)(=O)Nc3onc(C)c3C)cc2)cc1OC` yielded an inhibition of 5.55%.
`COc1ccc(NC(=O)COC(=O)CCCc2c[nH]c3ccccc23)cc1` showed an inhibition of 37.6%.
With `COc1ccc(C2NN=C(c3c[nH]c4ccccc34)C2O)cc1` (stereo unspecified) the inhibition was 4.48%.
Work on `O=C(COC(=O)c1ccc2c(c1)C(=O)N(CCc1ccccc1)C2=O)Nc1ccc(OC(F)F)cc1` yielded an inhibition of -2.61%.
In the case of `CCC(CO)(C(=O)OC1C[N+]2(C)CCC1CC2)c1ccccc1` (stereo unspecified), the inhibition is reported as -13.2%.
Work on `OCCN1CCN(Cc2cc(Cl)c3cccnc3c2O)CC1` yielded an inhibition of 6.31%.
For `CCOC(=O)N1CCN(Cc2ccc(O)c3ncccc23)CC1`, the inhibition was 55.4%.
Work on `CC(=O)Nc1ccc(S(=O)(=O)NCCc2c[nH]c3ccc(C)cc23)cc1` yielded an inhibition of 0.51%.
`COc1ccc(CNC(=O)[C@@H]2CC=C[C@@H]3CCN(Cc4ccc(Cl)c(Cl)c4)C(=O)[C@@H]32)cc1` gave an inhibition of 18.4%.
For `COc1ccc(OCCCCN(C)Cc2ccccc2)cc1`, the inhibition was 13.7%.
With `O=C(NNC(=S)Nc1ccccc1)c1ccncc1` the inhibition was 7.24%.
With `COc1cccc(C2c3[nH]c4ccccc4c3CCN2Cc2cccn2-c2ncccn2)c1` (stereo unspecified) the inhibition was 2.06%.
For `CCOc1ccc(C2c3[nH]c4ccccc4c3CCN2Cc2cccn2-c2ncccn2)cc1` (stereo unspecified), the inhibition was 67.7%.
In the case of `Cc1ccc(CNC(=O)CSCc2cccc(F)c2)cc1`, the inhibition is reported as 12.3%.
`CNC(=S)N/N=C/c1c(C)nn(-c2ccc(F)cc2)c1Cl` showed an inhibition of 6.49%.
`CC1=C(C)CC(C(=O)Nc2nccs2)C(C(=O)O)C1` (stereo unspecified) showed an inhibition of -4.95%.
In the case of `S=c1nccc(-c2ccc3c(c2)CCO3)[nH]1`, the inhibition is reported as 3.97%.
For `S=c1nccc(-c2ccc(Cl)cc2)[nH]1`, the inhibition was 54.5%.
